# Experimental data reported in PubChem BioAssay (NCATS).
# Records with an inconclusive call do not appear. Where a call stands in place of a potency, no number is given. Activity calls are given as the source filed them. Calls follow the shape of the dose curve; as a rule, active = well fitted curve in the direction sought with a large enough effect; inconclusive = small, poorly fitted or top-dose-only effect, or another doubt; inactive = no such curve, though single readings can be large; an effect the other way counts as inactive or inconclusive.
# Tests used:
# [1] = qHTS of pediatric cancer cell lines to identify multiple opportunities for drug repurposing: Primary screen for RD cells (AID 1347104); also: nearly all actives have a fitted effect of over 55% in size; also: potency is read from the fitted curve at half-maximal effect
# How it was run: (§1)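 Following a 5-hour attachment period, cells at 500-1,000/well received compounds and were cultured for 48 hours. CellTiter-Glo was added and luminescence read to estimate viable, metabolically active cells.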
# [2] = qHTS of pediatric cancer cell lines to identify multiple opportunities for drug repurposing: Primary screen for MG 63 (6-TG R) cells (AID 1347105); also: nearly all actives have a fitted effect of over 50% in size; also: potency is read from the fitted curve at half-maximal effect
# How it was run: as §1
# [3] = qHTS of pediatric cancer cell lines to identify multiple opportunities for drug repurposing: Primary screen for control Hh wild type fibroblast cells (AID 1347106);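 also: series mostly up to about 46 µM; a drop in luminescence marks cytotoxicity and a rise apparent proliferation; nearly all actives have a fitted effect of over 55% in size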
# How it was run: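 Viability after 48 h compound treatment at 37C, 500-1,000 cells/well, read as ATP luminescence with CellTiter-Glo. Primary screens used 11-point (MIPE, 0.78 nM-46 µM) or 8-point (NPC, 0.59 nM-46 µM) final concentrations; follow-up screens used 11-point dilutions.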
# [4] = qHTS of pediatric cancer cell lines to identify multiple opportunities for drug repurposing: Primary screen for Rh30 cells (AID 1347107); also: nearly all actives have a fitted effect of over 75% in size; also: potency is read from the fitted curve at half-maximal effect
# How it was run: (§2)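 Cells (500-1,000/well) rested 5 h, then received compounds for 48 h; metabolically active cells were measured by CellTiter-Glo luminescence. Final concentrations spanned up to 46 µM (MIPE, 11-point) or 0.59 nM-46 µM (NPC, 8-point) in primary screens, 11-point in follow-ups.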
# [5] = qHTS of pediatric cancer cell lines to identify multiple opportunities for drug repurposing: Primary screen for OHS-50 cells (AID 1347103); also: nearly all actives have a fitted effect of over 40% in size; also: potency is read from the fitted curve at half-maximal effect
# How it was run: as §2
# [6] = qHTS of pediatric cancer cell lines to identify multiple opportunities for drug repurposing: Primary screen for Rh41 cells (AID 1347108); also: nearly all actives have a fitted effect of over 70% in size; also: potency is read from the fitted curve at half-maximal effect
# How it was run: as §1
# [7] = qHTS of pediatric cancer cell lines to identify multiple opportunities for drug repurposing: Primary screen for Rh18 cells (AID 1347102); also: nearly all actives have a fitted effect of over 65% in size
# How it was run: as §2
# [8] = qHTS of pediatric cancer cell lines to identify multiple opportunities for drug repurposing: Confirmatory screen for NB1643 cells (AID 1347109); also: nearly all actives have a fitted effect of over 45% in size; also: potency is read from the fitted curve at half-maximal effect
# How it was run: as §2
smiles,measurement,setting,value
CO[C@H]1C[C@@H]2CC[C@@H](C)[C@@](O)(O2)C(=O)C(=O)N2CCCC[C@@H]2C(=O)O[C@H]([C@@H](C)C[C@@H]2CC[C@H](O)[C@H](OC)C2)CC(=O)[C@H](C)C=C(C)[C@@H](O)[C@@H](OC)C(=O)[C@H](C)C[C@H](C)C=CC=CC=C1C,Potency,[1],inactive
same,Potency,[2],inactive
same,Potency,[3],inactive
same,Potency,[4],inactive
CC/C(=C(\c1ccccc1)c1ccc(OCCN(C)C)cc1)c1ccccc1,Potency,[5],17.4 µM (active)
same,Potency,[2],inactive
same,Potency,[3],inactive
same,Potency,[4],inactive
same,Potency,[6],inactive
N[C@@]1(C(=O)O)CS(=O)(=O)[C@H]2[C@H](C(=O)O)[C@H]21,Potency,[7],inactive
same,Potency,[2],inactive
same,Potency,[3],inactive
same,Potency,[4],inactive
same,Potency,[6],inactive
NC(=O)c1cnc(-c2ccc(C3(N)CCC3)cc2)c(-c2ccccc2)c1,Potency,[7],inactive
same,Potency,[5],2.73 µM (active)
same,Potency,[4],inactive
COC[C@@H](c1ccc(C(F)(F)F)cc1)N1CCN(C2(C)CCN(C(=O)c3c(C)ncnc3C)CC2)C[C@H]1C,Potency,[7],inactive
same,Potency,[1],inactive
same,Potency,[4],inactive
same,Potency,[6],inactive
COc1cc2ncnc(-n3nc(-c4ccccn4)nc3N)c2cc1OC,Potency,[5],2.17 µM (active)
same,Potency,[2],inactive
same,Potency,[6],inactive
CC=CC(=O)N(CC)c1ccccc1C,Potency,[7],inactive
same,Potency,[5],inactive
same,Potency,[2],inactive
same,Potency,[3],inactive
same,Potency,[4],inactive
same,Potency,[6],inactive
O=C(O)c1c(Cl)c(Cl)c(Cl)c(Cl)c1-c1c2cc(I)c(=O)c(I)c-2oc2c(I)c(O)c(I)cc12,Potency,[5],7.69 µM (active)
Clc1cc(Cl)cc(CNc2ncncc2-c2ccc3c(c2)OCO3)c1,Potency,[4],inactive
Nc1nc(F)nc2c1ncn2[C@@H]1O[C@H](COP(=O)(O)O)[C@@H](O)[C@H]1O,Potency,[7],inactive
same,Potency,[5],0.485 µM (active)
same,Potency,[2],0.469 µM (active)
same,Potency,[6],inactive
COc1ccc2c(Oc3ccc(NC(=O)c4c(C)n(CC(C)(C)O)n(-c5ccccc5)c4=O)cc3F)ccnc2c1,Potency,[5],21.7 µM (active)
same,Potency,[3],inactive
same,Potency,[8],inactive
O=C(Nc1ccccc1Br)N[C@@H]1CCN(c2ccc(C(F)(F)F)cn2)C1,Potency,[7],inactive
same,Potency,[3],inactive
CCn1c(C(=O)N(C2CC2)C2CC2)cc2c3c(ncn3C)c(Nc3cc(C)n(C)n3)nc21,Potency,[1],inactive
same,Potency,[2],inactive
same,Potency,[3],inactive
CC=C(C)C(=O)O[C@H]1C(C)=C[C@]23C(=O)[C@@H](C=C(CO)[C@@H](O)[C@]12O)[C@H]1[C@@H](C[C@H]3C)C1(C)C,Potency,[5],21.7 µM (active)
same,Potency,[4],inactive
same,Potency,[8],inactive
CC[C@H]1OC(=O)[C@H](C)C(=O)[C@H](C)[C@@H](O[C@H]2O[C@H](C)C[C@H](N(C)C)[C@@H]2O)[C@](C)(OC)C[C@@H](C)C(=O)[C@H](C)[C@H]2N(CCCCn3cnc(-c4cccnc4)c3)C(=O)O[C@]12C,Potency,[5],inactive
CC(C)[C@H](CO)Nc1nc(Nc2ccc(C(=O)O)c(Cl)c2)c2ncn(C(C)C)c2n1,Potency,[7],inactive
same,Potency,[2],inactive
same,Potency,[3],inactive
same,Potency,[4],inactive
CO[C@H]1C[C@@H]2CC[C@@H](C)[C@@](O)(O2)C(=O)C(=O)N2CCCC[C@@H]2C(=O)O[C@H]([C@H](C)C[C@@H]2CC[C@H](OCCO)[C@H](OC)C2)CC(=O)[C@H](C)C=C(C)[C@@H](O)[C@@H](OC)C(=O)[C@H](C)C[C@H](C)C=CC=CC=C1C,Potency,[5],6.11 µM (active)
same,Potency,[2],inactive
same,Potency,[4],inactive
same,Potency,[6],1.18 µM (active)
CC(C)n1cnc2c(NCCCCCCNC(=O)OC(C)(C)C)nc(NCCO)nc21,Potency,[7],inactive
same,Potency,[1],33.2 µM (active)
same,Potency,[2],inactive
same,Potency,[3],inactive
CO[C@H]1C=CO[C@@]2(C)Oc3c(C)c(O)c4c(O)c(c5c(c4c3C2=O)NC2(CCN(CC(C)C)CC2)N=5)=NC(=O)C(C)=CC=C[C@H](C)[C@H](O)[C@@H](C)[C@@H](O)[C@@H](C)[C@H](OC(C)=O)[C@H]1C,Potency,[7],inactive
same,Potency,[1],inactive
same,Potency,[2],inactive
same,Potency,[3],inactive
same,Potency,[4],inactive
same,Potency,[6],inactive
O=C(Nc1cccc(Br)c1)c1cccc(S(=O)(=O)N2CCCCCC2)c1,Potency,[5],19.3 µM (active)
same,Potency,[8],inactive
Cc1cc(OCCCc2c(C(=O)O)n(Cc3cccnc3)c3c(-c4c(COc5ccc(N6CCN([S+](C)(=O)[O-])CC6)cc5)nn(C)c4C)cccc23)cc(C)c1Cl,Potency,[1],29.6 µM (active)
same,Potency,[2],29.6 µM (active)
same,Potency,[3],inactive
same,Potency,[8],16.5 µM (active)
C[C@H](NC(=O)C(=O)Nc1ccccc1C(C)(C)C)C(=O)N[C@@H](CC(=O)O)C(=O)COc1c(F)c(F)cc(F)c1F,Potency,[7],inactive
same,Potency,[5],inactive
same,Potency,[2],14.8 µM (active)
same,Potency,[4],inactive
CCCCCNC(=O)N1CCC(CN(Cc2ccc(Cl)cc2)Cc2ccc([N+](=O)[O-])s2)C1 (centres undefined),Potency,[5],24.3 µM (active)
same,Potency,[1],29.6 µM (active)
same,Potency,[3],inactive
O=c1c(-c2ccc(O)cc2)coc2cc(OC3O[C@H](CO)[C@H](O)[C@H](O)[C@H]3O)cc(O)c12 (some centres undefined),Potency,[5],inactive
same,Potency,[1],6.62 µM (active)
same,Potency,[2],inactive
same,Potency,[6],8.33 µM (active)
COc1cc(N2CCC(N3CCN(C)CC3)CC2)ccc1Nc1ncnc(Nc2ccccc2S(=O)(=O)C(C)C)n1,Potency,[2],inactive
same,Potency,[3],inactive
same,Potency,[4],5.26 µM (active)
same,Potency,[6],5.26 µM (active)
CCOC(CN1C(=O)[C@](CC(=O)Nc2ccc(C)cc2)(NC(=O)Nc2ccc(C)cc2)c2ccccc21)OCC,Potency,[7],inactive
same,Potency,[3],inactive
same,Potency,[4],inactive
O=c1cc(CN2CCOCC2)occ1OCCCCCSc1ccnc2cc(C(F)(F)F)ccc12,Potency,[5],15.3 µM (active)
same,Potency,[2],inactive
same,Potency,[4],inactive
O=C1NC(=O)C(=Cc2ccc3c(c2)OC(F)(F)O3)S1,Potency,[7],inactive
same,Potency,[3],inactive
same,Potency,[6],inactive
same,Potency,[8],inactive
CNC1CCC(N(Cc2cccc(-c3ccncc3)c2)C(=O)c2sc3c(F)ccc(F)c3c2Cl)CC1 (centres undefined),Potency,[5],24.3 µM (active)
same,Potency,[1],10.5 µM (active)
same,Potency,[2],23.5 µM (active)
same,Potency,[6],18.7 µM (active)
Cc1c(NC(=O)c2ccc(C(C)(C)C)cc2)cccc1-c1cn(C)c(=O)c(Nc2ccc(C(=O)N3CCOCC3)cc2)n1,Potency,[5],24.3 µM (active)
same,Potency,[2],inactive
same,Potency,[3],inactive
NS(=O)(=O)c1ccc(NC2=CC(=O)c3ccccc3C2=O)cc1,Potency,[5],inactive
same,Potency,[2],inactive
same,Potency,[3],inactive
same,Potency,[4],inactive
same,Potency,[6],inactive
O=c1cc(-c2ccccc2)oc2cc(O)c(O)c(O)c12,Potency,[1],inactive
same,Potency,[2],inactive
same,Potency,[3],inactive
CC(=O)OC1C(C)OC(Oc2c(-c3ccc(O)cc3)oc3cc(O)cc(O)c3c2=O)C(O)C1OC(C)=O (centres undefined),Potency,[2],inactive
same,Potency,[3],inactive
